Sampled rows, rich in hits. Any-hit rate of the full collection: about 3.1%.
Anthrax LF inh2: blocks Bacillus anthracis lethal factor protease; inhibition, % at 10 µM; AID 588501; actives 0.12% (n = 360,000); multiplex microsphere protease cleavage assay, LF; further: plate controls were buffer without enzyme for full effect and enzyme alone for no effect
BoNT-F LC inh: BoNT F light chain protease inhibition | AID 588497 | inhibition, % at 10 µM | Multiplex microsphere protease cleavage assay, flow cytometry | actives 0.22% (n = 360,000); in the data active means inhibition above about 35%, passing the limit was not always enough; inconclusive means no clear call, values can overlap the other calls; further: plate controls were buffer without enzyme for full effect and enzyme alone for no effect
PriA SSB inh: K. pneumoniae PriA-SSBct interaction inhibition; AlphaScreen SSBct-PriA binding, biotinylated peptide; inhibition, % at 33 µM; actives 0.6% (n = 430,000); AID 1272365; in the data active means inhibition mostly above about 37%, no sharp cut-off; inactive means mostly below about 20%;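 further: plate controls were negative control peptide for no effect and reference peptide for full effect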
Bead autofluor: flagged as autofluorescent in microsphere protease counterscreen; compound autofluorescence counterscreen, microsphere flow cytometry; active compounds read high; fluorescence intensity (no concentration beside the values); actives 3.1% (n = 360,000); AID 624483; in the data active means fluorescence intensity above about 16000; inconclusive means no clear call, values can overlap the other calls
BoNT-A LC inh2: blocks Botulinum neurotoxin A light chain protease. multiplex microsphere protease substrate cleavage, flow cytometry. inhibition, % at 10 µM. actives 0.17% (n = 360,000); further: plate controls were buffer without enzyme for full effect and enzyme alone for no effect
* = called active by the depositor; ? = inconclusive; . = not tested or not shown. Unless noted, no stated cut-off is given here; in the data, active means inhibition above about 30%; inconclusive means no clear call, values can overlap the other calls; inactive means below that.

SMILES	Anthrax LF inh2	BoNT-F LC inh	PriA SSB inh	Bead autofluor	BoNT-A LC inh2
CCOC(=O)Cc1ccc(NC(=O)N2CCC3(CC2)N=C(c2ccc(F)cc2)C(=O)N3)cc1	.	.	-21	.	.
CCc1cc(=O)[nH]c(-n2nc(-c3cccs3)cc2NC(=O)c2c(F)cccc2Cl)n1	.	.	-15	.	.
COc1ccc(OCC(=O)NCc2ccc(Cl)cc2)cc1	11	-10	-10	3505	-3
COC(=O)c1sc(-c2ccccc2)cc1NC(=O)C1CCCN1S(=O)(=O)c1cccs1 (stereo not given)	.	.	10	.	.
Cn1cccc1Cc1nnc(SCC(=O)Nc2ccccc2F)n1-c1ccccc1	.	.	37*	.	.
CC(=NNC(=O)c1ccccc1)c1c(O)n(Cc2ccccc2)c(=O)[nH]c1=O	.	.	0	.	.
Cc1cc(NC(=O)c2sc3ccccc3c2Cl)on1	.	.	-9	.	.
Cc1ccc(-n2c(C)cc(C(=O)COC(=O)c3c(C)noc3C)c2C)cc1	-3	-3	10	23721*	0
CSc1nnc(C(C)C)c2cnn(-c3ccc(C)c(C)c3)c12	.	.	-5	.	.
Cc1cc(S(=O)(=O)Nc2ccc3ccccc3c2)c(C)s1	-4	2	-24	19290*	5
COc1ccc(CCn2c(=N)c(C(=O)NCc3ccco3)cc3c(=O)n4ccccc4nc32)cc1	4	2	11	22951*	2
Cn1nc(C2CC2)cc1N1CCN(C(=O)c2c(F)cccc2F)CC1	.	.	-4	.	.
COC(=O)c1ccc(NS(=O)(=O)c2ccc(-c3ccc(Cl)cc3)cc2)cc1	.	.	-11	.	.
COc1ccc(/C=C2/SC(=S)N(Cc3ccccc3)C2=O)cc1O	0	16	-1	2980	18
COc1cc(NC(=O)COC(=O)CNC(=O)C23CC4CC(CC(C4)C2)C3)cc(OC)c1	-4	-9	1	3288	-1
COc1ccc(S(=O)(=O)N2CCN(C(=O)c3c(C)nn(-c4ccccc4)c3C)CC2)cc1	1	-5	-10	3441	0
CCCCN(CC)Cc1ccc(CNC(=O)Nc2ccc(Cl)cc2)o1	2	-7	8	5350	-1
CCOC(=O)c1ccc(NC(=O)COC)cc1	-1	8	-4	9164	1
CCCNC(=O)c1n[nH]c(=O)c2ccccc12	-1	4	-24	5563	0
Cc1ccc(NC(=O)C2C(C(=O)O)C3C=CC2C32CC2)cc1 (stereo not given)	-9	1	-5	19275*	0
CCCCOC(=O)C1=C(C)Nc2ncnn2C1c1cc(OC)ccc1OC (stereo not given)	-12	10	-7	19006*	7
O=C(NCc1ccc(CO)o1)C1CCc2nc[nH]c2C1 (stereo not given)	.	.	-5	.	.
O=C([O-])c1ccc[n+]2c(O)c(-c3ccccc3)sc12	.	.	6	.	.
COc1cc(C(=O)NCCc2ccc3c(c2)OCCO3)ccc1OCC(=O)N1CCOCC1	-12	14	-9	16542*	13
O=C(CSc1ccc2ccccc2n1)N1CCC(c2noc3ccc(F)cc23)CC1	0	-10	-9	22244*	-8
SMILES	Anthrax LF inh2	BoNT-F LC inh	PriA SSB inh	Bead autofluor	BoNT-A LC inh2
Cc1noc(C)c1CSc1nc2ccccc2c(=O)n1-c1ccc(Cl)cc1	0	4	0	22121*	?
COc1ccc(C(=O)N2CCCC(C(=O)N3CCCCCC3)C2)cc1 (stereo not given)	-4	-4	-4	20377*	-2
COC(=O)c1cc(OC)c(OC)cc1NC(=O)c1cccc(OC)c1OC	6	-4	-2	4510	1
Cc1ccccc1NC(=O)CSCCO	0	3	-24	22229*	2
COc1cc2nc(C3CCC3)n(NC(=O)c3ccco3)c(=O)c2cc1OC	-2	-14	-28	4252	-1
CC(C)(C)NC(=S)Nc1ccc(Br)cc1	-1	2	-13	22615*	-1
CCOC(=O)COc1ccc(C(=O)NC2CCCCC2)cc1	2	5	-11	20056*	?
COc1ccc(CNc2nc3nc(C)c(Cl)c(=O)n3[nH]2)cc1	-2	-4	-8	4249	0
COc1ccc(-c2nc(C#N)c(NCc3ccccc3Cl)o2)cc1	0	4	3	20055*	?
COc1ccc(C(=O)Nn2c(SCC(=O)N3CCC(C)CC3)nc3ccccc3c2=O)cc1	0	-5	0	20975*	?
CCOC(=O)c1oc2nc(CC(C)C)c3c(c2c1N)CCC3	-3	2	-19	20183*	-1
Cc1nc(CC(=O)N2CCN(c3cccc(C)c3C)CC2)cs1	2	-6	2	20386*	-1
Cc1ccc(C)c(-c2cc(C(=O)Nc3nccs3)c3ccccc3n2)c1	2	-5	1	24181*	-1
CCOC(=O)c1c(NC(=O)C(Sc2ccccc2)c2ccccc2)sc(C(N)=O)c1C (stereo not given)	1	0	-11	23438*	-1
O=c1[nH]c(-c2ccccn2)cc2ccccc12	1	-1	-13	2134	2
COc1ccccc1-n1c(SCC(N)=O)nnc1-c1ccccc1	-3	-8	-8	3413	-1

From PubChem
